Results published in PubChem BioAssay (EPA / NIEHS).
Values joined by “and” are separate entries in the source; they are usually repeats but may differ in a detail not shown here. Equal entries are not always repeated. Records with an inconclusive call do not appear. The source holds several records for some structures; these can differ, active in one and inactive in another. Active and inactive are the calls of the source. How the source made its calls: active means hit-call score of the fitted dose curve at least 0.9, where 1 is the maximum; inconclusive means response in the unintended direction; inactive means score below 0.9.

What follows are molecules tested against Cellular tumor antigen p53 (Homo sapiens) (UniProt P04637) (assay: TOX21_p53_BLA_p2_ratio: Tox21 HCT-116 p53 Agonism Beta-lactamase Assay, Ratio, Phase 2 (AID 2283592)).
From the text: TOX21_p53_BLA_p2 is a cell-based, single-readout assay that uses HCT116, a human intestinal cell line, […] in a 1536-well plate.TOX21_p53_BLA_p2_ratio is an assay readout measuring reporter gene via receptor activity and designed using inducible reporter (beta lactamase induction) detected with GAL4 b-lactamase reporter gene. The signal is derived from the ratio of cleaved (ch2) to uncleaved (ch1) reporter gene substrate used as the measure of target activity.Data from the assay component TOX21_p53_BLA_p2_ratio was analyzed into 1 assay endpoint. This assay endpoint, TOX21_p53_BLA_p2_ratio, was analyzed in the positive analysis fitting direction relative to DMSO as the negative control and baseline of activity. Using a type of inducible reporter, gain-of-signal activity can be used to understand changes in the reporter gene as they relate to the gene TP53. Furthermore, this assay endpoint can be referred to as a primary readout, because this assay has produced multiple assay endpoints and this ratio serves a reporter gene function to understand target activity. To generalize the intended target to other relatable targets, this assay endpoint is annotated to the DNA binding intended target family, where the subfamily is tumor suppressor.
Thawing Method: Place 14 mL of pre-warmed thaw medium into a 15 mL of conical tub. Remove the vial of cells to be thawed from liquid nitrogen and thaw rapidly by placing at 37C in a water bath with gentle agitation for 1-2 minutes. Decontaminate the vial by wiping with 70% ethanol before opening in a biological safety cabinet. Transfer the vial contents drop-wise into 14 mL of thaw medium in a sterile 15-mL conical tub. Centrifuge cells at 900 rpm for 4 minutes and resuspend in thaw medium. Transfer contents to the T75 tissue culture flask containing Thaw Medium and place flask in a humidified 37C/5% CO2 incubator. Switch to growth medium at first passage.Propagation Method: Aspirate medium, rinse once in DPBS, add 0.25% Trypsin/EDTA and swirl to coat the cell evenly. Add an equal volume of Growth Medium to inactivate Trypsin after 2-3 minutes incubation at 37C. Centrifuge cells at 900 rpm for 4 minutes and resuspend in growth medium. Cell should be passage or fed at least twice a week.Assay Protocol: Harvest cells from culture in growth medium and resuspend in assay medium. 2.2 Dispense 4000 cells/5 uL/well into 1536-well black/clear bottom plates using a Multidrop dispenser. After the cells were incubated at 37C for 5 hours, 23 nL of compounds dissolved in DMSO were transferred to the assay plate by a PinTool resulting in a 217-fold dilution. Incubate the plates for 16 hours at 37C, 5% CO2. Add 1 uL of 6X LiveBLAzer FRET B/G (CCF4-AM) Substrate Mixture to each well using a BioRAPTR dispenser and incubate the plates at room temperature for 2 hours. Measure fluorescence intensity at 460 and 530 nm emission and 405 nm excitation by an Envision detector. Data is expressed as the ratio of 460nm/530nm emissions. Add 4 uL of Cell-titer Glo to each well using BioRAPTR and incubate the plates at room temperature for 2 hours. Measure fluorescence intensity by a VewLux plate reader.

Sequence of Cellular tumor antigen p53 (Homo sapiens) (P04637 whole entry, looked up, the tested form may be a part): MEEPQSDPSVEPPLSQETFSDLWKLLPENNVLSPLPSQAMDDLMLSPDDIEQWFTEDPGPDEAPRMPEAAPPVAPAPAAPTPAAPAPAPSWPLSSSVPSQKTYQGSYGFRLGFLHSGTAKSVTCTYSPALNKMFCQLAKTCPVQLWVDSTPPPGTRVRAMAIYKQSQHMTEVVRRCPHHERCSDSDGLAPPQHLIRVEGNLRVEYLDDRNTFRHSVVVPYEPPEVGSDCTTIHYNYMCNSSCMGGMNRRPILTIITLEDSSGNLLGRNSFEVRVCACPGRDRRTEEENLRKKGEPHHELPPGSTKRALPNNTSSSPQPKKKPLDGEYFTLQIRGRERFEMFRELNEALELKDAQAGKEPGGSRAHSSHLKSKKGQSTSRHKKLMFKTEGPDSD

| SMILES | outcome | AC50 |
| --- | --- | --- |
| Cc1ccncc1 | inactive | – |
| CC/C=C\CCCCO | inactive | – |
| COC(=O)c1ccc(C(=O)OC)cc1 | inactive | – |
| CC(=O)c1ccc(O)cc1 | inactive | – |
| CNC(=C[N+](=O)[O-])NCCSCc1ccc(CN(C)C)o1 | inactive | – |
| CC1=CC(=O)[C@H]2C[C@@H]1C2(C)C | inactive | – |
| CC(=O)CCc1ccc(O)cc1 | inactive | – |
| CCCCN(CCO)CCO | inactive | – |
| CCCc1ccc(N)cc1 | inactive | – |
| C[Si]1(C)N[Si](C)(C)N[Si](C)(C)N1 | inactive | – |
| C=C1CC/C=C(\C)CC[C@@H]2[C@@H]1CC2(C)C | inactive | – |
| CCO[Si](CC)(OCC)OCC | inactive | – |
| OC[C@H]1O[C@@H](O[C@H]2[C@H](O)[C@@H](O)[C@H](O)O[C@@H]2CO)[C@H](O)[C@@H](O)[C@H]1O | inactive | – |
| CCCCCCCCCCCCN1CCOCC1 | inactive | – |
| CCCc1ccc(O)cc1 | inactive | – |
| O=S1(=O)CC=CC1 | inactive | – |
| CC(C)(C)C1CCC(O)CC1 (stereo not given) | inactive | – |
| Cc1cc(O)c2c(c1)C(=O)c1cc(O)cc(O)c1C2=O | – | 6.55 µM (active) and 13.2 µM (active) |
| CC1=CC(C)C(C=O)C(C)C1 (stereo not given) (tested in a mixture with another compound) | inactive | – |

| SMILES | outcome | AC50 |
| --- | --- | --- |
| C[C@H](CCC(=O)O)[C@H]1CC[C@H]2[C@@H]3CC[C@@H]4C[C@H](O)CC[C@]4(C)[C@H]3CC[C@]12C | inactive | 21.8 µM (active) |
| CC1=CC(O)CC(C)(C)C1 (stereo not given) | inactive | – |
| C=C(C)C(=O)OCCC[Si](OC)(OC)OC | inactive | – |
| CCCCC(CC)COCCO (stereo not given) | inactive | – |
| CCC(=O)OC(C)(C)C1CC=C(C)CC1 (stereo not given) | inactive | – |
| O=S(=O)(O)c1cc(S(=O)(=O)O)c2c(N=Nc3ccccc3)c(O)ccc2c1 | inactive | – |
| CC(=O)c1ccc2ccccc2c1 | inactive | – |
| CCCCCC(=O)O[C@]1(C(C)=O)CC[C@H]2[C@@H]3CCC4=CC(=O)CC[C@]4(C)[C@H]3CC[C@@]21C | inactive | – |
| CCCCCCCCCOS(=O)(=O)O | inactive | – |
| O=C(Nc1cccc(Cl)c1)OCC#CCCl | – | 19.9 µM (active) |
| CC(=O)CC(C)(C)C1CCCCC1 | inactive | – |
| C[C@]12CC[C@@H]3c4ccc(O)cc4CC[C@H]3[C@@H]1CC[C@@H]2O | inactive | 29 µM (active) and 16.7 µM (active) |
| C=C(C)C(N)=O | inactive | – |
| CCCCCC1C(=O)CCC1CC(=O)OC (stereo not given) | inactive | – |
| CCOC(=O)CCCCCCCCC(=O)OCC | inactive | – |
| CN(C)CCCNCCCN(C)C | inactive | – |
| CCNC(=S)NCC | inactive | – |
| O=C(O)C1=NN(c2ccc(S(=O)(=O)O)cc2)C(=O)C1 | inactive | – |
| CCOc1ccc(NC(C)=O)cc1 | inactive | – |
